This is one part of a sample in which hits are shown more often than they occur.
KDM5B inhibitor – Primary screen for KDM5B Histone Demethylases FDH-coupled qHTS. actives 2.6% (n = 220,000). KDM5B demethylase, FDH-coupled NADH fluorescence (FDH is formaldehyde dehydrogenase). Potency, µM (highest dose often 57.7 µM), most hits filed as inhibitors. Lysine-specific demethylase 5B (Homo sapiens), Q9UGL1; active means well fitted inhibition curve with a large enough effect; further: 0% is about no effect; nearly all actives have a fitted effect of over 70% in size
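qHTS format, multiple compound concentrations. Buffer 50 mM HEPES pH 7.5/0.01% Tween-20; 200 nM KDM5BΔAP final; 10 min compound preincubation; substrate-mix levels 12.5 µM peptide, 25 µM α-KG, 0.25 mM NAD⁺; 30 min RT; ΔRFU.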
* = called active by the depositor; i = inactive. Potency means the concentration at half of the fitted maximal effect.

SMILES | KDM5B inhibitor
COc1ccc(-c2ccc3nnc(CNC(=O)c4ccc(C)cc4C)n3n2)cc1 | 28.2µM*
O=C(NCc1ccc(Cl)cc1)c1ccc2cc[nH]c2n1 | 112µM*
O=C(CCC1CCN(S(=O)(=O)c2ccccc2)CC1)NCc1ccc(F)cc1 | i
Cc1cccc(OCc2nnc(SCc3ccc(Cl)c(Cl)c3)n2C)c1C | i
CC1(CCCCc2ccccc2)COc2ccc(C(=O)NC3CCC(O)CC3)cc2N1 (stereo not drawn) | 39.8µM*
Cc1[nH]c(SCC(=O)Nc2cccc(S(=O)(=O)N3CCCC3)c2)nc1Cc1ccccc1 | i
CCN(C(=O)Cn1cc(C(=O)OC)c2ccccc21)c1ccccc1 | i
CSc1ccccc1NC(=O)c1ccc2c(c1)NC(=O)CO2 | i
COC(=O)C1=C(C)N=C2SC=C(CC(=O)NCCOc3ccccc3)N2C1c1cccc(OC)c1 (stereo not drawn) | i
COc1ccc(Cc2nc3ccc(C(=O)NCCc4ccccn4)cc3o2)cc1OC | i
Cc1ccc(C(=O)N/N=C/c2ccncc2)s1 | i
NC1CCC(n2cc(C(=O)N3CCC(Nc4ccccn4)CC3)nn2)CC1 (stereo not drawn) | i
Cc1cc(=O)n(CC(=O)Nc2ccc(C(C)C)cc2)c(N2CCN(c3ccccc3)CC2)n1 | i
CCCn1ccnc1SCC(=O)Nc1sc2c(c1C#N)CCCC2 | i
CCCn1c(C)cc(C(=O)CSc2nnc(COc3ccccc3Cl)n2C)c1C | i
CCOC(=O)C(C(C)=O)=C1SCCS1 | i
Cc1ccsc1C(=O)OCC(=O)NC(=O)NC(C)(C)C | i
CCCCN1CCN(C(=O)c2cc(NC(=O)C3CCC3)cc3nc(C)ccc23)CC1 | 31.6µM*
COc1ccc(NC(=O)Cn2c(C)cc3nc4n(c(=O)c32)CCCCC4)cc1Cl | i
COC(=O)Nc1ccc(CNC(=O)c2cccc(C)c2)cc1 | i
COc1cccc(-c2nc(C3CC(=O)N(c4ccc(F)cc4)C3)no2)c1 (stereo not drawn) | i
CC(C)NC(=O)CSCc1coc(-c2ccc(Cl)cc2)n1 | i
COc1ccc(C(=O)N[C@H](c2cccs2)C2CC(O)C2)c(F)c1F (stereo partly drawn) | i
CN1CCOc2c(C(=O)NCCC(N)=O)cc(-c3ccccc3O)cc21 | 31.6µM*
CN1CC(=O)N(c2ccccc2)Cc2c1ncnc2N1CCc2ccccc2C1 | 25.1µM*
SMILES | KDM5B inhibitor
C/C(=N/Nc1ccc(S(N)(=O)=O)cc1[N+](=O)[O-])c1ccc(C#N)cc1 | i
O=C(O)c1cc2c(s1)CN(C1CCCC1)C2 | i
Cc1ncsc1C(=O)NCc1ccncc1 | i
CCc1cccc(NC(=O)Cc2c[nH]c3ccccc23)c1 | i
CCOC(=O)CSCC(=O)NCc1cccs1 | i
C=CCN(Cc1cccs1)C(=O)C1CCC1 | i
CN1CCC2(C1)CN(CC1CCOCC1)c1ccc(C(=O)NCCOc3ccccc3)cc12 (stereo not drawn) | 22.4µM*
CSc1ncc(C(=O)N2CCC(c3nccn3CCN(C)C)CC2)cn1 | i
CC(C)OCCCNc1nc2c([S+](=O)([O-])c3cccnc3)nnn2c2ccccc12 | i
Cn1nc(C(=O)NC2CCc3nn(CC4CC4)c(=O)n3CC2)c2ccccc21 (stereo not drawn) | 28.2µM*
COc1ccc(-c2n[nH]c3c2CC(=O)N(Cc2ccccc2)C3)cc1OC | i
COc1cccc(CC(=O)N2CCCCCCNC(=O)[C@H]3CCCC[C@H]32)c1 | i
O=C(Nc1ccccc1C(=O)NCc1cccnc1)c1ccccc1Cl | i
CCC(C(=O)Nc1ccccc1OCc1cc(=O)n2cccc(C)c2n1)c1ccccc1 (stereo not drawn) | i
COCCN1CCCCCC(O)c2cc(C(=O)NCCN3CCOCC3)ccc21 (stereo not drawn) | i
O=C(O)C1Cc2nc[nH]c2CN1C(=O)CCc1cn2ccccc2n1 (stereo not drawn) | 11.2µM*
CCc1ccc(-c2cc(C)no2)cc1S(=O)(=O)Nc1cc(Cl)ccc1OC | i
Cc1noc2c(NCC3CCOCC3)cc(-c3ccc(Cl)cc3)nc12 | i
Cc1ccc(-c2cc3c(=O)n(CCNC(=O)c4cccc5[nH]ccc45)ccn3n2)cc1C | 28.2µM*
CCOCCCNC(=O)C(c1ccc(C)cc1)N(Cc1cccs1)C(=O)CCc1cc(C(C)(C)C)c(O)c(C(C)(C)C)c1 (stereo not drawn) | i
O=C(COc1ccccc1)N1C[C@@H]2C[C@H](C1)c1ccc(-c3cccc(C(F)(F)F)c3)c(=O)n1C2 | 22.4µM*
COc1cc2c(cc1OC)C(C)N(CC(=O)Nc1ccc(C)cc1)CC2 (stereo not drawn) | i
CCNS(=O)(=O)c1cccc(C(=O)Nc2cccc3ncccc23)c1 | i
COC(=O)c1cc(S(=O)(=O)N(C)CC(=O)N2CCN(c3ccccc3F)CC2)cn1C | i
CN1C[C@@H](NC(=O)c2ccccn2)C[C@H]1c1nc(-c2ccc(OC(F)(F)F)cc2)no1 | i
N#C/C(=C\c1ccc(OCC(=O)N2CCOCC2)cc1)C(=O)Nc1ccccc1 | i
O=C(O)C/C(=C/c1ccc(Br)cc1)c1nc2ccccc2s1 | i
